Screening data as filed in PubChem.
Rows were chosen to be rich in hits. Some 17% of all compounds tested hit in one or more screens of this group.
HepG2 viability: counter-screen for TGF-b inhibitors: cytotoxicity in HepG2 cells; HepG2 CAGA-GFP viability, ATP luminescence, 18 h; Potency, µM (top dose mostly 46.1 µM), for the others: at the highest dose activity change, negative = cytotoxicity, hits mostly cytotoxic; hit rate 0.76% among 410,000
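CellTiter-Glo luminescence gave cytotoxicity after 18 hours at 37 degrees C. The cells were HepG2 CAGA-GFP in 1% FBS DMEM, stimulated with 500 pg/mL TGF-beta after compound addition. %Activity was normalised to no-cell wells (complete cell-killing) and DMSO (no toxicity), and curves were fitted and classified.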
S2 tox: reduces viability in counter-screen for ATXN expression inhibitors. hit rate 0.49% among 400,000. S2 cells (HEK-293 line with an ATXN2-luciferase reporter) viability, CellTiter-Fluor protease fluorescence, 24 h. Potency, µM (doses to about 56.7 µM), hits mostly cytotoxic; further: nearly all actives have a fitted effect of over 40% in size
TGFb inhibitor: inhibitors of TGF-b signaling; HepG2 CAGA-GFP TGF-b/SMAD3 reporter, GFP fluorescence, 18 h; TGF-beta stimulated, 500 pg/mL final; Potency, µM (highest dose often 46.1 µM), for inactives: top-dose activity, negative = inhibition, most hits filed as inhibitors; hit rate 1.2% among 410,000; further: on the % scale 0 is the no-effect control and ±100 the full control effect; nearly all actives have a fitted effect of over 65% in size
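Per well, imaged GFP fluorescence of HEPG2 CAGA-GFP cells gives the signal; cells get compound, then TGF-beta (500 pg/mL final), 18 h at 37 degrees C; %Activity versus -TGF-beta and +DMSO controls.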
ATXN2 expr inh: inhibitors of ATXN2 expression; HEK-293 ATXN2-luciferase reporter, luminescence, 24 h; Potency, µM (series often up to 57 µM), for inactives: at the highest dose activity change, negative = inhibition, hits mostly inhibitors; hit rate 0.72% among 360,000; further: on the % scale 0 is the no-effect control and ±100 the full control effect; nearly all actives have a fitted effect of over 55% in size
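ATXN2-luciferase reporter cells (luciferase flanked by upstream and downstream ATXN2 gene portions) were treated 24 h at 37 °C with compounds at up to 57 uM. SteadyGlo luminescence gave expression; GF-AFC fluorescence gave viability.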
DT40 TDP1 no CPT: qHTS for Inhibitors of human tyrosyl-DNA phosphodiesterase 1 (TDP1): qHTS in cells in absence of CPT; DT40 Tdp1-/- hTDP1 cells, no CPT, ATP luminescence, 48 h; Potency, µM (series often up to 46.2 µM), for inactives: top-dose activity change, negative = growth inhibition, hits mostly inhibitors; hit rate 15% among 420,000; further: on the % scale 0 is the no-effect control and ±100 the full control effect; nearly all actives have a fitted effect of over 55% in size
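Cells were dispensed at 400 per well, compounds added by pin tool, plates incubated ≥48 hr at 37 °C, then CellTiter-Glo added for 30 min at room temperature before luminescence reading. Line: DT40 Tdp1-/- complemented with hTDP1; camptothecin omitted.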
TDP1 cell CPT: growth inhibition of DT40 Tdp1-/-;hTDP1 cells with camptothecin (screen for TDP1 inhibitors); hit rate 12% among 420,000; chicken DT40 Tdp1-/-;hTDP1 cells + 20 nM CPT, ATP luminescence, 48 h; Potency, µM (highest dose often 46.2 µM), for inactives: at the top dose activity change, negative = growth inhibition, most hits filed as inhibitors; further: on the % scale 0 is the no-effect control and ±100 the full control effect; nearly all actives have a fitted effect of over 55% in size
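Chicken DT40 Tdp1-/- cells complemented with human TDP1, 400 cells/well, exposed to compounds plus 20 nM camptothecin for at least 48 h at 37 C; viability read as ATP content by CellTiter-Glo luminescence.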
* marks the source's active call; other numbers are inactive results. The call rests on the fitted dose curve; in most records, active means well fitted curve in the direction sought with a large enough effect; inconclusive means small, poorly fitted or top-dose-only effect, or another doubt; inactive means no such curve, though single readings can be large; an effect the other way counts as inactive or inconclusive. Potency means the concentration at half of the fitted maximal effect.

`COc1cc(CNCc2cccs2)ccc1OCc1cccs1` gave HepG2 viability -32%, S2 tox inactive, TGFb inhibitor -3%, ATXN2 expr inh 13%, DT40 TDP1 no CPT inconclusive and TDP1 cell CPT -16%.
Screening Cc1ccc2[nH]c3c(N4CCN(Cc5ccccc5)CC4)ncnc3c2c1 returned HepG2 viability 7.9µM*, S2 tox inconclusive, TGFb inhibitor inconclusive, ATXN2 expr inh inconclusive, DT40 TDP1 no CPT 9.2µM* and TDP1 cell CPT 13µM*.
Screening CC(C)NC(=S)NCc1cccs1 returned HepG2 viability -8%, S2 tox inactive, TGFb inhibitor -8%, ATXN2 expr inh inconclusive, DT40 TDP1 no CPT 5% and TDP1 cell CPT -13%.
`CCOC(=O)N1CCN(c2nc(-c3ccco3)cc(C(F)(F)F)n2)CC1` gave HepG2 viability 4%, S2 tox inactive, TGFb inhibitor 14%, ATXN2 expr inh -36%, DT40 TDP1 no CPT inconclusive and TDP1 cell CPT inconclusive.
`COc1cccc(-c2cc(C(=O)NCc3ccco3)c3ccccc3n2)c1` gave HepG2 viability -1%, S2 tox inactive, TGFb inhibitor 5%, ATXN2 expr inh 16%, DT40 TDP1 no CPT inconclusive and TDP1 cell CPT 12µM*.
`OC(c1cc(Cl)cc(Cl)c1)c1ncc(-c2cccc(F)c2)[nH]1` (centres undefined) gave HepG2 viability -36%, S2 tox inactive, TGFb inhibitor inconclusive, ATXN2 expr inh inconclusive, DT40 TDP1 no CPT 16µM* and TDP1 cell CPT inconclusive.
Screening C[C@@H]1CCCCO[C@@H](CN(C)Cc2ccc(Cl)c(Cl)c2)[C@@H](C)CN([C@H](C)CO)C(=O)c2cc(NC(=O)CCC(F)(F)F)ccc2O1 returned HepG2 viability -25%, S2 tox inconclusive, TGFb inhibitor inconclusive, ATXN2 expr inh inconclusive, DT40 TDP1 no CPT 10µM* and TDP1 cell CPT 8.2µM*.
For CCc1ccc(CN2CCc3nc(Nc4ccc5c(c4)OCCO5)ncc3C2)cc1 the results were HepG2 viability -36%, S2 tox inconclusive, TGFb inhibitor inconclusive, ATXN2 expr inh -32%, DT40 TDP1 no CPT 23µM* and TDP1 cell CPT inconclusive.
Screening COc1ccc(N2CCN(C(c3cccs3)C(C)NS(=O)(=O)c3ccccc3)CC2)cc1 (centres undefined) returned HepG2 viability 0%, S2 tox inconclusive, TGFb inhibitor -5%, ATXN2 expr inh -11%, DT40 TDP1 no CPT 13µM* and TDP1 cell CPT 21µM*.
Screening Cc1nn(CC(=O)Nc2ccc(C(C)C)cc2)c(=O)c2c(C)n(-c3ccc(Cl)cc3)nc12 returned HepG2 viability 1%, TGFb inhibitor -5%, DT40 TDP1 no CPT inconclusive and TDP1 cell CPT inconclusive.
For Cc1cc(C)nc(NNS(=O)(=O)c2ccc(Cl)cc2)n1 the results were HepG2 viability 0%, S2 tox inactive, TGFb inhibitor 0%, ATXN2 expr inh 4%, DT40 TDP1 no CPT -10% and TDP1 cell CPT inconclusive.
Screening CCCCCC(=O)Nc1sc(C)c(C)c1C#N returned HepG2 viability -23%, S2 tox inactive, TGFb inhibitor -29%, ATXN2 expr inh 32%, DT40 TDP1 no CPT -11% and TDP1 cell CPT inconclusive.
`Fc1ccc(Nc2ccnc(-c3ccccc3C(F)(F)F)n2)cc1` gave DT40 TDP1 no CPT inconclusive and TDP1 cell CPT 12µM*.
`COc1ccc(-n2nc3c(c2NC(=O)C(=O)NCc2ccccc2)CSC3)cc1` gave HepG2 viability -3%, S2 tox inactive, TGFb inhibitor -4%, ATXN2 expr inh 1%, DT40 TDP1 no CPT inconclusive and TDP1 cell CPT inconclusive.
